Laboratory results taken from ChEMBL document CHEMBL2218924, “A broad activity screen in support of a chemogenomic map for kinase signalling research and drug discovery” (Biochem J, 2013).

Columns and labels:
[1] = target: Focal adhesion kinase 1 (Homo sapiens) (UniProt Q05397); details: at 10 µM
[2] = target: Fibroblast growth factor receptor 1 (Homo sapiens) (UniProt P11362); details: at 1 µM
[3] = target: Fibroblast growth factor receptor 1 (Homo sapiens) (UniProt P11362); details: at 10 µM
[4] = target: Fibroblast growth factor receptor 4 (Homo sapiens) (UniProt P22455); details: at 1 µM
Chain of Fibroblast growth factor receptor 4 (Homo sapiens) (P22455 22-802 limits assumed): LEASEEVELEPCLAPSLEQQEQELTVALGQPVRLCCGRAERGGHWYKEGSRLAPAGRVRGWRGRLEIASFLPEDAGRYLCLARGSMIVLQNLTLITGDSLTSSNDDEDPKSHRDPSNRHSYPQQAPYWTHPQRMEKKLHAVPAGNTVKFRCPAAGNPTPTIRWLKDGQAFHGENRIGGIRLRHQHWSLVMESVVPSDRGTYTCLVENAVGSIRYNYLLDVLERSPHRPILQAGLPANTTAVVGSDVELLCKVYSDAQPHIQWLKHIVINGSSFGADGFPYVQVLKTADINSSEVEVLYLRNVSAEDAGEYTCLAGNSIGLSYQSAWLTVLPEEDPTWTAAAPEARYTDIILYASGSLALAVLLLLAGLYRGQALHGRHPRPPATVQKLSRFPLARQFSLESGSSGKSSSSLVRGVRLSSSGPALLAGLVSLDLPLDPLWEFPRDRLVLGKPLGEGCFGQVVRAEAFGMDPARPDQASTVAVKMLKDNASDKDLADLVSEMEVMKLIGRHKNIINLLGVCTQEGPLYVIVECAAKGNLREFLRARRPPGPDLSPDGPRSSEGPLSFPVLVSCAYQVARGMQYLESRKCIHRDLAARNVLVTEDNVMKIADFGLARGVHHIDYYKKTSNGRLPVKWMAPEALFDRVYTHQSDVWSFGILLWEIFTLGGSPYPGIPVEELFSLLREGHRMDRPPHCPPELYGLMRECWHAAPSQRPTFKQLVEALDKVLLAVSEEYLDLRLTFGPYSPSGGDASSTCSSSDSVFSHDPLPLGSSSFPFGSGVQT

[5] = target: Fibroblast growth factor receptor 4 (Homo sapiens) (UniProt P22455); details: at 10 µM
[6] = target: Tyrosine-protein kinase Fer (Homo sapiens) (UniProt P16591); details: at 1 µM
[7] = target: Tyrosine-protein kinase Fer (Homo sapiens) (UniProt P16591); details: at 10 µM
[8] = target: Tyrosine-protein kinase Fes/Fps (Homo sapiens) (UniProt P07332); details: at 1 µM
[9] = target: Tyrosine-protein kinase Fes/Fps (Homo sapiens) (UniProt P07332); details: at 10 µM
[10] = target: Vascular endothelial growth factor receptor 1 (Homo sapiens) (UniProt P17948); details: at 1 µM
Chain of Vascular endothelial growth factor receptor 1 (Homo sapiens) (P17948 whole entry): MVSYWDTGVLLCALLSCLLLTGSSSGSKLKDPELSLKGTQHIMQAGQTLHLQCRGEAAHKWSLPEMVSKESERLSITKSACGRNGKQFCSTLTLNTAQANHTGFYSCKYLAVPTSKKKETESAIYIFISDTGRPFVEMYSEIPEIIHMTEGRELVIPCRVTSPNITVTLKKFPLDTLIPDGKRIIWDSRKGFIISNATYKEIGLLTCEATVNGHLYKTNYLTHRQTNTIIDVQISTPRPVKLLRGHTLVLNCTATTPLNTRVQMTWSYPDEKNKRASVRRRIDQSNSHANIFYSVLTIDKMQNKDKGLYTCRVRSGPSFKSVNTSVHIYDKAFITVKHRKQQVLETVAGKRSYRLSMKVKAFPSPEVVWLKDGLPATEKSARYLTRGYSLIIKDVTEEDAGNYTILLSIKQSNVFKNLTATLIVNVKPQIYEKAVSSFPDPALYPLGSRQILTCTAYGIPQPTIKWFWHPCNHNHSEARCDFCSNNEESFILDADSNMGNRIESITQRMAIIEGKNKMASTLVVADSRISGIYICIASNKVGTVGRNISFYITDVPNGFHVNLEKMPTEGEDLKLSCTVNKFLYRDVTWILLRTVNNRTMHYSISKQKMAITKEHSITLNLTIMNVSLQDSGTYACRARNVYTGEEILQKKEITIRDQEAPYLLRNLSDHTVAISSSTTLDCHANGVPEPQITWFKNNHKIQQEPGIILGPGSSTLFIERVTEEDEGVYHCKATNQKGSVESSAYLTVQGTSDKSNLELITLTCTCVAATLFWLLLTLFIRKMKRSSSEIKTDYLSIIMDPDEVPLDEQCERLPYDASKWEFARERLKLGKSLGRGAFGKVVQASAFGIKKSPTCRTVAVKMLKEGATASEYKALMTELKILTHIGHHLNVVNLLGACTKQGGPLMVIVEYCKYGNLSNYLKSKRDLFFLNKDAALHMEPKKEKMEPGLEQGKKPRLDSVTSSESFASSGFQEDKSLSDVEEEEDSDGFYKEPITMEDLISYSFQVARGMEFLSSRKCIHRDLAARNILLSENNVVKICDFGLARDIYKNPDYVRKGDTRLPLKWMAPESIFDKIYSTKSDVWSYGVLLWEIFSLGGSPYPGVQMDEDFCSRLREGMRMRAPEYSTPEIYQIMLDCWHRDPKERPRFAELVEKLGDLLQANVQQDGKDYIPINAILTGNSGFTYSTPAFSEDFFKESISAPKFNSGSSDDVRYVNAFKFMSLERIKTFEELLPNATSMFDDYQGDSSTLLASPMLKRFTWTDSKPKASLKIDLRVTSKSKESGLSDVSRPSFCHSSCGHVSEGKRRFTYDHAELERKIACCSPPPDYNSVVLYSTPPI

[11] = target: Vascular endothelial growth factor receptor 1 (Homo sapiens) (UniProt P17948); details: at 10 µM
[12] = target: Receptor-type tyrosine-protein kinase FLT3 (Homo sapiens) (UniProt P36888); details: at 1 µM
Chain of Receptor-type tyrosine-protein kinase FLT3 (Homo sapiens) (P36888 whole entry): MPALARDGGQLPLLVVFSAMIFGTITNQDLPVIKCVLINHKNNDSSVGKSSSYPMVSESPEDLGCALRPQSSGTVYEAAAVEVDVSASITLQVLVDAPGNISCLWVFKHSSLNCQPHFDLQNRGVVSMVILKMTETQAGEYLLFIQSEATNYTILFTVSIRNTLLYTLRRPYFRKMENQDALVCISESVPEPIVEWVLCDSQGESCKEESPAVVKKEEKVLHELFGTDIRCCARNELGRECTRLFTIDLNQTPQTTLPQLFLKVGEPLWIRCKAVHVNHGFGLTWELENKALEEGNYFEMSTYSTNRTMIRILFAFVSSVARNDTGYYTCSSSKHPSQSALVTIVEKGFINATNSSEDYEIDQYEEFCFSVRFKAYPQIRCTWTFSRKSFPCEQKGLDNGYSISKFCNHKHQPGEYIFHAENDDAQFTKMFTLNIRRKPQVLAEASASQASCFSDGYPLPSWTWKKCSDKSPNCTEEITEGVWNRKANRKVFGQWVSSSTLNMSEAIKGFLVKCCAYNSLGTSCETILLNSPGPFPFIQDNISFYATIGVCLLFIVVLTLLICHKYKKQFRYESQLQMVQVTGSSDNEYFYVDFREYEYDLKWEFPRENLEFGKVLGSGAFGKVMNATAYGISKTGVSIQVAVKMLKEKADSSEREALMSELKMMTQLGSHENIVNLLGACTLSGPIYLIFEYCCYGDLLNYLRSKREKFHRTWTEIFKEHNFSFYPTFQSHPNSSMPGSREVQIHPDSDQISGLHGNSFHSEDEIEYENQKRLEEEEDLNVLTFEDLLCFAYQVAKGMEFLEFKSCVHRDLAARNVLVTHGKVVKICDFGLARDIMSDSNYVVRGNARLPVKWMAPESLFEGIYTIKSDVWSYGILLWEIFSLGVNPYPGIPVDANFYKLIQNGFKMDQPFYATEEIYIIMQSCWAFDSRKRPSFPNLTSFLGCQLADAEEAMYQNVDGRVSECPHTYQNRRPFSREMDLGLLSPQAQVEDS

[13] = target: Receptor-type tyrosine-protein kinase FLT3 (Homo sapiens) (UniProt P36888); details: at 10 µM
[14] = target: Vascular endothelial growth factor receptor 3 (Homo sapiens) (UniProt P35916); details: at 1 µM
Chain of Vascular endothelial growth factor receptor 3 (Homo sapiens) (P35916 whole entry): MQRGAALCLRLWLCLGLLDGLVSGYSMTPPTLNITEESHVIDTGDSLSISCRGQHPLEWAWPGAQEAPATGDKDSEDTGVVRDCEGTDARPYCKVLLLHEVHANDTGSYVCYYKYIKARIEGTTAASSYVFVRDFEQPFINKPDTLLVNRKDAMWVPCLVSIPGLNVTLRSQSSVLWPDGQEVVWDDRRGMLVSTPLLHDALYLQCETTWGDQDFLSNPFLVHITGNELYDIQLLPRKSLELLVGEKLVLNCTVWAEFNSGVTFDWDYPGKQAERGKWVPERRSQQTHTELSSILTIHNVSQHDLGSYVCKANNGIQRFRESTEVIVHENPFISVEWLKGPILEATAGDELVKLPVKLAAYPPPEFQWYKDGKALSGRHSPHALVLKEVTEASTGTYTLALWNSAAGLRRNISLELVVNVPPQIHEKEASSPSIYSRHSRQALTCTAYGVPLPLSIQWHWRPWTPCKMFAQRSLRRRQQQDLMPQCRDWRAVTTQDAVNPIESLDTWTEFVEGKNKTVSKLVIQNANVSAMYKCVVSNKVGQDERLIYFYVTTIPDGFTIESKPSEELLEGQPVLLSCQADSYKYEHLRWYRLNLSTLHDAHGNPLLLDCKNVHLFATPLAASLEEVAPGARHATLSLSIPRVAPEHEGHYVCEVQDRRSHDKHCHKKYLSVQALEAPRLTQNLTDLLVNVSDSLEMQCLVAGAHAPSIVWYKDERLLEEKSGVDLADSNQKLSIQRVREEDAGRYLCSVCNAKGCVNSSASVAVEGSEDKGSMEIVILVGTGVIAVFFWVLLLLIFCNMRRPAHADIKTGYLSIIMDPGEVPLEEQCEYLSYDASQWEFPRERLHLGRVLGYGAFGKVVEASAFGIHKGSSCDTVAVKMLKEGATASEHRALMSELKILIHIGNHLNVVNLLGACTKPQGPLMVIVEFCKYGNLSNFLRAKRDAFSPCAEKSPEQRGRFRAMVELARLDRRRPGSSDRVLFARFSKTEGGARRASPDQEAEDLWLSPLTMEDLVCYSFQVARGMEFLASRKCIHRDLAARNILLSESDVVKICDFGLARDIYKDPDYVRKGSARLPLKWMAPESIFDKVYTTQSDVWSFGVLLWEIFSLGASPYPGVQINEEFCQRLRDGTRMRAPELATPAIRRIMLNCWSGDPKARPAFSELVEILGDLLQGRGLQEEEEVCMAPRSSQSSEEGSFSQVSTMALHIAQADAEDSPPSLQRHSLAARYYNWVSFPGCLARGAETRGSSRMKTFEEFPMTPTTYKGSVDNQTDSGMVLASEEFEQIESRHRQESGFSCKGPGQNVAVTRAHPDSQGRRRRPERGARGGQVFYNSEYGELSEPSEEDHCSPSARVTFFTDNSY

[15] = target: Fibroblast growth factor receptor 2 (Homo sapiens) (UniProt P21802); details: at 1 µM
[16] = target: Fibroblast growth factor receptor 2 (Homo sapiens) (UniProt P21802); details: at 10 µM
[17] = target: Fibroblast growth factor receptor 3 (Homo sapiens) (UniProt P22607); details: at 1 µM
[18] = target: Fibroblast growth factor receptor 3 (Homo sapiens) (UniProt P22607); details: at 10 µM
[19] = target: Tyrosine-protein kinase Fgr (Homo sapiens) (UniProt P09769); details: at 1 µM
Chain of Tyrosine-protein kinase Fgr (Homo sapiens) (P09769 2-529 limits assumed): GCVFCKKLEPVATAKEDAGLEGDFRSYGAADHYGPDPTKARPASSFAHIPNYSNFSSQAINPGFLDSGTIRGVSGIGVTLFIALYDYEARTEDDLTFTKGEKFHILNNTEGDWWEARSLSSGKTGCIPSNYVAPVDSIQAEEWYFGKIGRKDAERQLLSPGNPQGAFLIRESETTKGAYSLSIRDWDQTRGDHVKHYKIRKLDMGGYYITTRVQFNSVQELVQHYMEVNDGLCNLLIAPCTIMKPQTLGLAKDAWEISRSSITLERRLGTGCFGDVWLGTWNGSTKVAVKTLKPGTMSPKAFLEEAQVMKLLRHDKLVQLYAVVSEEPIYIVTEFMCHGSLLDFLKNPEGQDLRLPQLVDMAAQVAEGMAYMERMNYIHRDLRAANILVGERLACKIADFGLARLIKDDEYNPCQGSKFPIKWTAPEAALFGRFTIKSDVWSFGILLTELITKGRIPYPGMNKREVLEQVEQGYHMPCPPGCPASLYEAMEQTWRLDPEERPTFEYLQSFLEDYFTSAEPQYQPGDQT

[20] = target: Tyrosine-protein kinase Fgr (Homo sapiens) (UniProt P09769); details: at 10 µM

Structure (SMILES) | residual activity [1] [%] | residual activity [2] [%] | residual activity [3] [%] | residual activity [4] [%] | residual activity [5] [%] | residual activity [6] [%] | residual activity [7] [%] | residual activity [8] [%] | residual activity [9] [%] | residual activity [10] [%] | residual activity [11] [%] | residual activity [12] [%] | residual activity [13] [%] | residual activity [14] [%] | residual activity [15] [%] | residual activity [16] [%] | residual activity [17] [%] | residual activity [18] [%] | residual activity [19] [%] | residual activity [20] [%]
O=C(c1ccccc1)c1ccc(N2CCOCC2)cc1O | 85 | 98 | 73 | 116 | 95 | 125 | 97 | 116 | 93 | 100 | 93 | 83 | 53 | 87 | – | – | – | – | – | –
COc1cc2nccc(Oc3ccc(NC(=S)NC(=O)c4ccccc4C)cc3)c2cc1OC | 66 | 49 | 8 | – | 78 | 70 | 34 | 79 | 36 | 5 | 0 | 75 | 31 | 1 | 84 | 40 | 90 | 58 | 14 | 3
O=C1NC(=O)C(c2c[nH]c3ccccc23)=C1c1c[nH]c2ccccc12 | 44 | 9 | 1 | – | 71 | – | 52 | – | 48 | 4 | 1 | 19 | 1 | 2 | 37 | 9 | 27 | 4 | 98 | 60
O=c1cc(N2CCOCC2)oc2c1ccc1ccccc12 | 92 | 109 | 71 | – | – | – | 96 | – | 98 | 98 | 95 | 101 | 97 | 94 | 111 | 101 | – | – | 107 | 94
NCCNc1ncc(C(N)=O)c(Nc2cccc(C(F)(F)F)c2)n1 | 7 | 113 | 68 | – | – | 102 | 47 | 32 | 3 | – | – | 50 | 5 | – | 100 | 80 | – | – | 30 | 6
CC(C)(C)c1nc2c3ccc(F)cc3c3c(=O)[nH]ccc3c2[nH]1 | 9 | – | – | 119 | – | 67 | 27 | – | – | – | – | 45 | 26 | 28 | – | – | – | – | – | –
COc1cc2nccc(Oc3ccc(NC(=O)Nc4cc(C)on4)c(Cl)c3)c2cc1OC | 35 | – | – | 76 | 31 | – | – | 78 | 46 | – | – | – | – | -1 | 25 | 5 | – | 28 | 8 | 4
CCN1/C(=C/C(C)=O)Sc2ccc(OC)cc21 | – | – | – | – | – | – | – | – | – | – | 81 | 64 | 39 | – | – | – | – | – | – | 73
Nc1n[nH]c2nc3ccccc3nc12 | 83 | – | – | 120 | – | 90 | 90 | 95 | 87 | 89 | 66 | 70 | 45 | 79 | 122 | 84 | – | – | 100 | 87
O=C1Nc2ccccc2/C1=C\c1c(Cl)[nH]c2ccccc12 | 85 | – | – | – | – | – | 67 | 99 | 78 | – | 38 | – | 55 | 64 | 119 | 79 | – | – | – | 64
N#C/C(=C1/Nc2ccccc2S1)c1ccnc(NCCc2cccnc2)n1 | 60 | – | – | 117 | 67 | 89 | 60 | 96 | 73 | 78 | 33 | – | – | 68 | 100 | 45 | – | – | 81 | 44
CCCC(=O)Oc1ccc2[nH]c(C(=O)c3cc4ccccc4[nH]3)cc2c1 | 79 | – | – | 125 | 86 | 107 | 98 | 104 | 81 | 83 | 86 | 73 | 50 | 73 | 97 | 108 | – | – | 97 | 82
CC(C)[C@H](CO)Nc1nc(Nc2cc(N)cc(Cl)c2)c2ncn(C(C)C)c2n1 | 3 | – | – | – | 88 | 88 | 23 | 57 | 12 | – | – | 12 | 2 | 11 | 84 | 22 | 92 | 20 | 33 | 3
O=C1NC(=O)C(c2cn(CCCO)c3ncccc23)=C1c1cnccn1 | – | 80 | 68 | – | – | 89 | 94 | – | – | 41 | 46 | 57 | 51 | 28 | 91 | 81 | – | – | 95 | 97
O=C(NC(NC(=S)Nc1ccc(F)c([N+](=O)[O-])c1)C(Cl)(Cl)Cl)C(c1ccccc1)c1ccccc1 (configuration not stated) | – | – | 59 | – | 83 | – | 103 | – | – | – | – | 99 | 82 | 93 | – | 73 | – | – | – | –
CCOc1nc(NC(=O)Cc2cc(OC)ccc2OC)cc(N)c1C#N | – | – | – | – | – | – | – | – | – | – | – | – | – | – | 100 | – | – | – | – | –
O=S(=O)(c1cccc2cnccc12)N1CCCNCC1 | – | – | 81 | – | – | – | – | – | – | – | – | – | – | – | – | – | – | – | – | –
Fc1ccc(-c2nc3n(c2-c2ccncc2)CCS3)cc1 | – | 137 | – | – | – | – | – | – | – | – | – | 98 | 82 | 89 | – | – | – | – | – | 97
COc1ccc2c(c1)c(C1=C(c3c[nH]c4ccccc34)C(=O)NC1=O)cn2CCCN(C)C | – | 38 | 3 | 120 | – | 102 | 58 | 96 | 26 | 2 | 0 | 21 | 0 | 2 | 72 | 18 | 63 | 13 | – | 33

Structure (SMILES) | residual activity [1] [%] | residual activity [2] [%] | residual activity [3] [%] | residual activity [4] [%] | residual activity [5] [%] | residual activity [6] [%] | residual activity [7] [%] | residual activity [8] [%] | residual activity [9] [%] | residual activity [10] [%] | residual activity [11] [%] | residual activity [12] [%] | residual activity [13] [%] | residual activity [14] [%] | residual activity [15] [%] | residual activity [16] [%] | residual activity [17] [%] | residual activity [18] [%] | residual activity [19] [%] | residual activity [20] [%]
Nc1nc(Nc2ccc(S(N)(=O)=O)cc2)nn1C(=O)c1c(F)cccc1F | 52 | – | – | 99 | 66 | 101 | 55 | – | – | 18 | 2 | – | 5 | 1 | 36 | 7 | 29 | 4 | 63 | 20
O=C1Cc2c([nH]c3ccc([N+](=O)[O-])cc23)-c2ccccc2N1 | – | 74 | 59 | 112 | 102 | – | – | 35 | 43 | 49 | 24 | 30 | 20 | 29 | – | – | 125 | 109 | 40 | 48
COc1ccc(Cl)cc1NC(=O)Nc1cc(C)nc2ccccc12 | 64 | – | – | – | – | – | – | – | 94 | 96 | 91 | – | – | – | – | – | – | – | 99 | 82
O=C(O)/C=C/c1cc(Br)c(Br)c(Br)c1Br | 98 | – | – | – | 96 | 97 | 107 | 97 | 74 | 92 | 67 | 72 | 27 | 79 | – | 94 | 103 | 99 | 104 | 103
N#C/C(=C\c1ccc(O)c(O)c1)C(=O)NCc1ccccc1 | – | – | – | – | – | – | – | 124 | 76 | – | – | – | – | – | 103 | 120 | – | – | – | 82
NC(=O)c1ccc(-c2nc(-c3ccc4c(c3)OCCO4)c(-c3ccccn3)[nH]2)cc1 | – | – | – | 122 | 95 | – | – | – | – | 82 | 70 | 64 | 51 | 79 | 117 | 82 | – | – | – | –
Nc1ncnc2[nH]nc(Nc3ccc(F)cc3)c12 | – | – | – | 98 | – | 98 | 99 | 98 | – | – | 35 | 114 | 94 | 80 | 91 | 60 | 113 | – | 56 | 18
O=C(Nc1nc2ccccc2n1CCN1CCOCC1)c1cccc([N+](=O)[O-])c1 | 87 | – | – | 114 | – | – | – | 101 | 74 | – | – | 38 | 29 | 36 | – | – | – | – | 102 | –
CSc1nc(-c2ccc(F)cc2)c(-c2ccnc(NC(C)c3ccccc3)c2)[nH]1 (configuration not stated) | – | 126 | 53 | – | 78 | – | – | 102 | 87 | – | 80 | 86 | 83 | 97 | 87 | 68 | – | 78 | 84 | 71
O=c1c(-c2ccc(F)cc2)c(-c2ccncc2)[nH]n1-c1ccc(Cl)cc1 | – | 127 | 40 | – | – | – | – | – | – | 100 | 50 | – | – | – | – | – | 123 | – | – | 65
COc1ccc(COc2ccc(Cc3cnc(N)nc3N)cc2OC)cc1 | – | 112 | – | 131 | – | – | – | – | – | – | – | – | – | – | 112 | 76 | – | – | – | –
O=C(CCCc1ccc(-c2ccccc2F)cc1)Nc1ccc(O)cc1 | 112 | – | – | – | – | 109 | 91 | 107 | 100 | 109 | 100 | 101 | 87 | 101 | 99 | 99 | – | – | 93 | 92
O=c1cc(N2CCOCC2)oc2c(-c3ccccc3)cccc12 | – | – | 81 | – | 70 | 101 | – | – | – | – | – | – | – | – | – | – | 101 | 73 | – | –
COc1cc2c(cc1OC)-c1n[nH]c(Nc3cccc(F)c3)c1C2 | – | – | – | 117 | 101 | 100 | 82 | – | 59 | – | – | 47 | 5 | – | – | – | 111 | 67 | 20 | 4
COc1ccc(-c2cnc3c(-c4ccsc4)cnn3c2)cc1 | – | – | – | – | – | – | 98 | – | 82 | 33 | 48 | 53 | 19 | 21 | – | – | 93 | 124 | – | –
COc1cc2ncnc(Nc3cccc(Cl)c3)c2cc1OC | – | – | 32 | – | – | 113 | 105 | 119 | 86 | 60 | 16 | 111 | 52 | 47 | 101 | 66 | 104 | 74 | 52 | 12
N#Cc1c(NC(=O)c2cccc3ccccc23)sc2c1CCCC2 | – | 128 | 88 | – | – | 89 | 97 | – | 95 | – | – | – | 77 | 92 | – | – | – | – | 99 | 135
CN([C@@H](Cc1ccc(OS(=O)(=O)c2cccc3cnccc23)cc1)C(=O)N1CCN(c2ccccc2)CC1)S(=O)(=O)c1cccc2cnccc12 | – | – | 58 | – | – | – | – | – | – | – | – | – | 76 | – | – | – | – | 58 | – | –
COc1ccc(CNC(=O)Nc2ncc([N+](=O)[O-])s2)cc1 | – | 102 | 77 | – | – | – | – | – | – | 74 | 49 | – | – | 59 | 100 | 78 | 112 | 113 | 31 | 28
